Drawing on PubChem BioAssay (NCI), this text covers growth for 13 compounds.

Test systems include HCT-15 colon; HT29 colon; SNB-75 CNS; SNB-19 CNS; U251 CNS; PC-3 prostate; SK-MEL-5 melanoma; UACC-62 melanoma; LOX IMVI melanoma; SK-MEL-28 melanoma.
What all share (test): NCI-60 one-dose screen, 48 h (100 = growth as untreated, 0 = no growth, -100 = all killed)
What all share (conditions): 10 µM unless noted

About 83,000 compounds went through this panel and 20% of them were active in at least one assay; those are over-represented in the sample as a whole.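 96-well plates, one dose, 48 hours. Percent growth reported; active if below 10.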 A number with no mark means an inactive call. The source made the active and inactive calls.

With `Cc1cnc(SCc2ccc(Cl)cc2)[nH]c1=S`, the growth with HCT-15 colon is 101%; in the experiment on HT29 colon it was 82.9%; in the experiment on SNB-75 CNS, 85.2%; with SNB-19 CNS, 98.2%; with U251 CNS it was 96.3%; with PC-3 prostate it was 104%. In addition, the growth is 96.9% in the experiment with SK-MEL-5 melanoma, 99.4% in the experiment on UACC-62 melanoma, 101% in the experiment on LOX IMVI melanoma and 98.9% with SK-MEL-28 melanoma.

In the case of `Nc1ccc(C2=NN(C(=O)c3cc(-c4ccc(Cl)cc4)nc4ccccc34)C(c3ccc(Cl)cc3)C2)cc1` (stereo not given), the growth in the experiment with HCT-15 colon was 26.3%; in the experiment with HT29 colon, 11.5%; in the experiment on SNB-75 CNS, 67.5%; in the experiment with SNB-19 CNS, 30.5%; with U251 CNS it was 31.5%; in the experiment on PC-3 prostate, 23.3%. Further, the growth was 28.3% with SK-MEL-5 melanoma, 38% in the experiment on UACC-62 melanoma, 48.3% in the experiment with LOX IMVI melanoma and 65% in the experiment with SK-MEL-28 melanoma.

As for `COc1ccc(-n2cc(-c3ccc(Cl)c(Cl)c3)[nH]c2=O)cc1OC`, the growth with HCT-15 colon was 93.4%; with HT29 colon, 97.2%; in the experiment on SNB-75 CNS it was 91.8%; in the experiment with SNB-19 CNS it was 90.9%; in the experiment on U251 CNS, 91.7%; in the experiment on PC-3 prostate, 93.2%. Moreover, the growth in the experiment on SK-MEL-5 melanoma is 104%; with UACC-62 melanoma it was 87.5%; in the experiment with LOX IMVI melanoma it was 96.3%; in the experiment with SK-MEL-28 melanoma, 103%.

For the compound `COc1cc(/C=C/C(=O)c2cccs2)ccc1OCc1ccc(Cl)nc1`, the growth in the experiment on HCT-15 colon is 62.5%; with HT29 colon, 97.3%; in the experiment on SNB-75 CNS it was 119%; with SNB-19 CNS it was 66.6%; in the experiment with U251 CNS, 35.3%; in the experiment on PC-3 prostate, 69%. Besides, the growth is 87.2% with SK-MEL-5 melanoma, 71.3% in the experiment on UACC-62 melanoma, 27.2% in the experiment on LOX IMVI melanoma and 92% in the experiment with SK-MEL-28 melanoma.

Take `Nc1c(C(=O)Nc2ccccn2)sc2nc3c(cc12)CCCCCC3`: the growth in the experiment on HCT-15 colon was 20.2%; with HT29 colon it was 3.49% (active); with SNB-75 CNS, -1.5% (active); in the experiment on SNB-19 CNS it was 22.3%; in the experiment with U251 CNS, 16%; in the experiment with PC-3 prostate, 20.9%. For the same compound, the growth was 9.47% (active) with SK-MEL-5 melanoma, 24.8% in the experiment on UACC-62 melanoma, 36.2% with LOX IMVI melanoma and 51.2% with SK-MEL-28 melanoma.

`CCOc1ccc(C2N(c3cc(OC)c(OC)c(OC)c3)C(=O)C2(F)F)cc1` (stereo not given): the growth with HCT-15 colon is 22.6%; in the experiment on HT29 colon, 12.3%; in the experiment on SNB-75 CNS it was 55.9%; in the experiment with SNB-19 CNS it was 54.1%; in the experiment with U251 CNS, 36.2%; in the experiment on PC-3 prostate it was 37.3%. Moreover, the growth was 6.76% (active) in the experiment with SK-MEL-5 melanoma, 51.6% with UACC-62 melanoma, 27.6% in the experiment with LOX IMVI melanoma and 66.8% in the experiment on SK-MEL-28 melanoma.

Regarding `Nc1ccccc1NC(=O)c1ccc(CSc2nc(N3CCOCC3)c3cccn3n2)cc1`, the growth in the experiment with HCT-15 colon was 20.1%; in the experiment with HT29 colon it was 0.895% (active); with SNB-75 CNS, 20.3%; in the experiment on SNB-19 CNS, 32.7%; in the experiment on U251 CNS, 2.15% (active); with PC-3 prostate, 23.1%. For the same compound, the growth with SK-MEL-5 melanoma was -41.1% (active); with UACC-62 melanoma it was -31.9% (active); in the experiment on LOX IMVI melanoma, -38.6% (active); in the experiment with SK-MEL-28 melanoma it was 16.3%.

For `Nc1c(C(=O)Nc2ccccn2)sc2nc3c(cc12)C(=O)CCC3`, the growth with HCT-15 colon was 28.5%; with HT29 colon it was 12.4%; in the experiment on SNB-75 CNS it was 8.84% (active); with SNB-19 CNS, 28.2%; in the experiment on U251 CNS it was 29.5%; in the experiment with PC-3 prostate, 37.9%. Further, the growth with SK-MEL-5 melanoma is 17.1%; in the experiment on UACC-62 melanoma, 34.9%; in the experiment with LOX IMVI melanoma, 44.4%; with SK-MEL-28 melanoma it was 56.4%.

For `O=CN1N=C(c2ccc(Cl)cc2)CC1c1cccc(Nc2ccnc3cc(C(F)(F)F)ccc23)c1` (stereo not given), the growth was 71.2% in the experiment with HCT-15 colon; 58.5% in the experiment on HT29 colon; 74.9% with SNB-75 CNS; 70.6% in the experiment on SNB-19 CNS; 64.1% in the experiment with U251 CNS; 48.9% in the experiment with PC-3 prostate. In addition, the growth in the experiment on SK-MEL-5 melanoma is 1.24% (active); in the experiment on UACC-62 melanoma it was 63.7%; with LOX IMVI melanoma it was 51.5%; with SK-MEL-28 melanoma it was 90.8%.

As to `COc1ccc2c(c1)OC13Oc4cc(OC)ccc4C=C1CCCCC3=C2`, the growth in the experiment with HCT-15 colon was 92.6%; in the experiment on HT29 colon it was 71.5%; in the experiment on SNB-75 CNS, 89.8%; with SNB-19 CNS, 106%; with U251 CNS, 89.7%; with PC-3 prostate, 69.6%. For the same compound, the growth was 91.5% with SK-MEL-5 melanoma, 89.4% in the experiment on UACC-62 melanoma, 99.8% in the experiment with LOX IMVI melanoma and 111% in the experiment on SK-MEL-28 melanoma.

Turning to `C=C(C)[C@@H]1CC[C@]2(C(=O)O)CC[C@]3(C)[C@H](CC[C@@H]4[C@@]5(C)C[C@@H](CC#Cc6ccccc6C)C(=O)C(C)(C)[C@@H]5CC[C@]43C)[C@@H]12`, the growth in the experiment with HCT-15 colon is 20.9%; in the experiment on HT29 colon, 22.3%; in the experiment with SNB-75 CNS, 58.1%; with SNB-19 CNS it was 40%; in the experiment with U251 CNS it was 25.4%; with PC-3 prostate it was 31.4%. For the same compound, the growth is 28.2% in the experiment on SK-MEL-5 melanoma, 41.4% in the experiment with UACC-62 melanoma, 43.6% in the experiment on LOX IMVI melanoma and 42.9% with SK-MEL-28 melanoma.

For the compound `N#Cc1c(-c2ccc(F)cc2)nc(N=Nc2c(O)[nH]c3ccc(Cl)cc23)nc1N1CCOCC1`, the growth in the experiment on HCT-15 colon was 71.7%; in the experiment on HT29 colon it was 37.9%; with SNB-75 CNS, -6.94% (active); with SNB-19 CNS it was 39.8%; with U251 CNS, 15.8%; in the experiment with PC-3 prostate, 61%. In addition, the growth in the experiment with SK-MEL-5 melanoma was 29.6%; in the experiment on UACC-62 melanoma, 35.1%; in the experiment with LOX IMVI melanoma, 24.5%; in the experiment with SK-MEL-28 melanoma, 46.8%.

As for `CCN1CCC[C@H]1c1cc(O)c2c(c1OC)C[C@H]1C[C@H]3[C@H](N)C(=O)C(C(N)=O)=C(O)[C@@]3(O)C(=O)C1=C2O`, the growth was 1.67% (active) in the experiment on HCT-15 colon; -4.51% (active) with HT29 colon; -4.69% (active) in the experiment with SNB-75 CNS; -0.511% (active) in the experiment on SNB-19 CNS; -8.89% (active) in the experiment on U251 CNS; 3.27% (active) with PC-3 prostate. Further, the growth with SK-MEL-5 melanoma was -46% (active); with UACC-62 melanoma, -19% (active); in the experiment with LOX IMVI melanoma, -45.2% (active); in the experiment on SK-MEL-28 melanoma, -10.6% (active).
